hgDAF12 agonist = H. glycines DAF-12 receptor agonists, primary screen, cell-based, luminescence, HEK293, GAL4 fusion, UAS-luciferase | actives 1.8% (n = 370,000) | Nuclear hormone receptor DAF-12 (Heterodera glycines), GAL4 fusion | HEK293 GAL4-hgDAF12 UAS-luciferase reporter, agonist luminescence; normalized to butyrate control | activation, % at 6.8 µM;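 active means activation above a cutoff set at the mean of all screened compounds plus 3 SD, cut at about 10% in these data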
DAX1 inh-1 = DAX1 (NR0B1) inhibitors on StAR promoter, primary screen, cell-based, luminescence, SF-1 (NR5A1), full-length DAX-1. HEK293T StAR-luciferase reporter, SF-1/DAX-1 repression relief. inhibition, % at 6.8 µM. actives 1.1% (n = 370,000). AID 652010, 2013;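 active means inhibition above the mean over all tested compounds plus 3 SD, cut at about 3.6% in these data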;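 further: higher inhibition means more luminescence from relief of DAX-1 repression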
AHR activator = AHR activators, primary screen, cell-based, luminescence, luciferase reporter, human; Aryl hydrocarbon receptor (Homo sapiens), P35869; AHR-responsive luciferase reporter cells; activation, % at 5 µM; actives 2.5% (n = 320,000); AID 2796, 2010; in the data active means activation above about 47%
DAX1 inh-2 = DAX1 (NR0B1) inhibitors, primary screen, cell-based, HEK293, Gal4-DAX1, luciferase luminescence | Nuclear receptor subfamily 0 group B member 1 (Homo sapiens), P51843 | HEK293 Gal4-DAX1 luciferase reporter | inhibition, % at 6.75 µM | actives 0.99% (n = 340,000) | AID 504766, 2011;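 active means inhibition above the mean over all tested compounds plus 3 SD, cut at about 4.2% in these data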;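 further: inhibition shows as a rise in luminescence from relieved DAX1 repression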
ssDAF12 agonist = S. stercoralis DAF-12 nuclear receptor activators, primary screen, cell-based, luminescence, HEK293, GRIP1 co-expression, lit1-tk-luc; AID 652126, 2013; actives 1% (n = 370,000); activation, % at 6.8 µM; Nuclear hormone receptor DAF-12 (Strongyloides stercoralis); HEK293 ssDAF-12/GRIP1 lit1-tk-luc reporter; % of 3 µM dafachronic acid response;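 active means activation above the mean over all tested compounds plus 3 SD, cut at about 0.9% in these data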
hcDAF12 agonist = H. contortus DAF-12 nuclear receptor activators, primary screen, cell-based, luminescence, HEK293, lit1-tk-luc reporter; activation, % at 6.8 µM; AID 652067, 2013; actives 1.4% (n = 370,000); HEK293 hcDAF-12 lit1-tk-luc reporter; 0% DMSO, 100% Δ7-dafachronic acid;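 active means activation above the mean of all tested compounds plus 3 SD, cut at about 5.5% in these data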
Large screens that a line does not name were inactive. Rows were chosen to be rich in hits. Some 5.7% of all compounds tested hit in one or more screens of this group.

COc1ccc(/C(C)=N/NC(=S)NCc2ccco2)cc1	AHR activator 63
CCOC(=O)C1CCN(c2cc(=O)n(-c3ccccc3Cl)c(=O)[nH]2)CC1	DAX1 inh-2 4.2
COc1cccc(-c2nc(-c3ccccn3)no2)c1	AHR activator 64.0 (no result: DAX1 inh-2)
COc1ccc(OCC(=O)Nc2cccc(-c3nc4ccccc4[nH]3)c2)cc1	none
c1ccc2c(c1)ccc1nnc(SCc3ccc4c(c3)OCO4)n12	AHR activator 65
COc1ccc(C2CC(c3cccs3)=NN2C(=O)CSc2nc3ccccc3s2)cc1 (stereo not drawn)	none
Clc1ccc2nc(-c3ccccn3)c(Nc3ccc4c(c3)OCO4)n2c1	hgDAF12 agonist 13.2
O=C(N/N=C/c1ccc(Cl)cc1Cl)c1ccc2nc[nH]c2c1	none
CC(=O)c1ccc(Nc2nc(C)cc(C)n2)cc1	none
COc1ccccc1Oc1ccc(-c2cnc3ccccc3n2)cc1[N+](=O)[O-]	AHR activator 55 (no result: DAX1 inh-2)
O=[N+]([O-])c1cccc(-n2nnnc2CNCc2ccccc2)c1	DAX1 inh-2 5.7
Cc1cc(NC(=O)c2ccccc2)ncc1NC(=O)c1cccs1	none
CCc1ccc(S(=O)(=O)Nc2c(C)nc3nc[nH]n3c2=O)cc1	DAX1 inh-2 8.0
Cc1cc(NC(=O)c2ccc(F)cc2)n(CCOC(=O)c2ccc(F)cc2)n1	AHR activator 50
CCOC(=O)C1C(=O)CC(C)(O)C(C(=O)OCC)C1c1ccc([N+](=O)[O-])cc1 (stereo not drawn)	none
CC(=O)NC1C(OC(=O)/C=C/c2ccccc2)OC(COC(C)=O)C(OC(C)=O)C1OC(C)=O (stereo not drawn)	none
Cc1c(NC2=C(Cl)C(=O)N(c3ccccc3)C2=O)c(=O)n(-c2ccccc2)n1C	none
O=c1oc(Nc2cccc(F)c2)nc2ccccc12	none
CCOc1cc(/C=N/NC(=O)c2ccc(NC(=O)C3CC3)cc2)ccc1O	none
O=C(OCC(=O)c1c[nH]c2ccccc12)c1cccc([N+](=O)[O-])c1	ssDAF12 agonist 1.8
CC(NC(=O)C(=O)NCCc1c[nH]c2ccccc12)c1ccccc1 (stereo not drawn)	none
O=C(NC1CC1)c1nc(Cn2cc([N+](=O)[O-])cn2)no1	none
O=C(Nc1nc2cc3c(cc2s1)OCCO3)c1cccc(N2C(=O)CCC2=O)c1	AHR activator 52
Oc1ccc2ccccc2c1C=NN1CCN(Cc2ccc(Cl)cc2)CC1	none (no result: AHR activator, DAX1 inh-2)
O=C(COc1ccccc1)Nc1cccc(-c2nc3ccccc3[nH]2)c1	AHR activator 79.2
CC(C)(C)c1ccc(OC(=O)N2CCOCC2)cc1	hgDAF12 agonist 11
Cc1cc(NC(=O)CSc2nc(N)c(NC(=O)c3ccco3)c(=O)[nH]2)no1	DAX1 inh-2 7.5
COCc1[nH]nc2c1C(c1ccc(F)cc1)N(c1ccccc1)C2=O (stereo not drawn)	none (no result: AHR activator, DAX1 inh-2)
O=C(N/N=C/c1ccc(N2CCOCC2)cc1)c1ccc(O)cc1	none
Nc1ccccc1-c1ccc(Cl)cc1	DAX1 inh-1 4.1 (no result: AHR activator)
CC(=O)Nc1ccc(S(=O)(=O)Nc2nc3ccccc3s2)cc1	none
CC(=O)N1CSCC1C(=O)NNS(=O)(=O)c1cccc(C(F)(F)F)c1 (stereo not drawn)	DAX1 inh-2 6.3
COc1ccc(-n2ncc3c2CC(C)(C)CC3NC(=O)c2c(C)cc(=O)oc2C)cc1 (stereo not drawn)	none
COc1cccc(/C=N\NC(=O)c2sc(N)nc2C)c1OC	AHR activator 60
Cc1cc(C(=O)COc2ccccc2[N+](=O)[O-])c(C)n1C1CC1	AHR activator 63
Nn1c(COc2cccc(Cl)c2)nc2ccccc2c1=O	AHR activator 58
COc1cc(SC)ccc1C(=O)OCC(=O)NCC(C)C	DAX1 inh-2 4.3
O=C(CSCc1nc2ccccc2[nH]1)Nc1ccc2ccccc2c1	AHR activator 60.4
Cc1ccc(NC(=O)CN2C(=O)CCSc3ccccc32)c(C)c1	none (no result: AHR activator, DAX1 inh-2)
O=C1c2ccccc2NC2(CCCCC2)N1N=C1CCCCC1	hgDAF12 agonist 12.0
c1ccc(-c2noc(-c3ccc4ccccc4c3)n2)nc1	none (no result: hgDAF12 agonist, DAX1 inh-1, ssDAF12 agonist, hcDAF12 agonist)
CCOC(=O)C1=NN(c2cccc(Cl)c2)C2=NC(C)=C(C(=O)OC)C(c3cccs3)N12 (stereo not drawn)	DAX1 inh-2 5.6
O=C(O)c1ccc(N/N=C/c2cccc(C(F)(F)F)c2)cc1	DAX1 inh-1 4.4, DAX1 inh-2 4.7
O=C(c1cc(-c2cccc(O)c2)on1)N1CCCCCC1	none
O=C(Cc1ccccc1)NNC(=O)Nc1ccc(Cl)c(Cl)c1	none
Cc1cccc(NC(=O)c2ccccc2Br)n1	AHR activator 62.0
COc1cccc(NC(=O)CSc2nc3c([nH]c4ccccc43)c(=O)n2C)c1	hcDAF12 agonist 6.4
O=C(/C=C/c1ccc([N+](=O)[O-])cc1)NCc1cccnc1	none
CC(C)OC(=O)CC(=O)CSc1nc2c(cc1C#N)CCCCC2	none
N/C(=N\OC(=O)c1ccccc1[N+](=O)[O-])c1ccccn1	hgDAF12 agonist 10
c1ccc(Cc2nc3ccccc3s2)cc1	hcDAF12 agonist 5.8 (no result: AHR activator)
Oc1ccc2ccccc2c1CNc1ccccc1	ssDAF12 agonist 1.7 (no result: AHR activator)
Nn1c(-c2ccccc2)nc2cc(Cl)ccc2c1=O	AHR activator 52, ssDAF12 agonist 1.9, hcDAF12 agonist 5.7
COc1ccccc1C(=O)NCC(=O)OCc1csc(-c2ccccc2)n1	hcDAF12 agonist 5.7
CC(C)[C@H](NC(=O)OCc1ccccc1)C(=O)OCC(=O)N1CCN(c2ccc(F)cc2)CC1	none
COc1cc2cc(CN(C(=O)NC3CCCCC3)C3CCCC3)c(=O)[nH]c2cc1OC	none
COc1cc(C=O)ccc1OCCCOc1ccccc1[N+](=O)[O-]	ssDAF12 agonist 1.0
COc1cc(/C=N/Nc2ccc(C(=O)O)cc2)cc(OC)c1OC	DAX1 inh-2 4.3
COc1cc(CNc2cccc3c2S(=O)(=O)N([C@H](C)c2ccccc2)C[C@@H](COCc2ccccc2)O3)cc(OC)c1OC	none (no result: AHR activator, DAX1 inh-2)
